Assay results: PubChem BioAssay AID1159580 (chemical genetic matrix, 2015)
Hit rate of the full screen: of about 5,500 compounds, about 2,000 (36%) were called active. Roughly 18% stayed inconclusive and do not appear here. Rule as the data show it: active = normalized growth mostly below about 0.91 (no sharp cut-off); inconclusive = no clear call, values can overlap the other calls; inactive = mostly above about 0.92. The list shows a part of the results.

Experiment: chemical genetic growth profiling, strain panel (AID 1159580);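 also: tested at 20 µM; growth read once vehicle control cultures reached saturation at 30 °C; 1 = growth at the plate median or of vehicle wells; lower values mean less growth of the strain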
Conditions: growth OD
[1] = S. cerevisiae deletion strains, locus YHR030C, strain SLT2, stronger effect = lower value
[2] = S. cerevisiae deletion strains, locus YAL013W, strain DEP1, stronger effect = lower value
[3] = S. cerevisiae deletion strains, locus YBR229C, strain ROT2, stronger effect = lower value
[4] = S. cerevisiae deletion strains, locus YDL101C, strain DUN1, stronger effect = lower value
[5] = S. cerevisiae deletion strains, locus YDR150W, strain NUM1, stronger effect = lower value
[6] = S. cerevisiae deletion strains, locus YEL061C, strain CIN8, stronger effect = lower value
[7] = S. cerevisiae deletion strains, locus YGR078C, strain PAC10, stronger effect = lower value
[8] = S. cerevisiae deletion strains, locus YHR087W, strain rtc3, stronger effect = lower value
[9] = S. cerevisiae deletion strains, locus YJR043C, strain POL32, stronger effect = lower value
[10] = S. cerevisiae deletion strains, locus YJR075W, strain HOC1, stronger effect = lower value
[11] = S. cerevisiae deletion strains, locus YKL190W, strain CNB1, stronger effect = lower value
[12] = S. cerevisiae deletion strains, locus YLR039C, strain RIC1, stronger effect = lower value
[13] = S. cerevisiae deletion strains, locus YLR058C, strain SHM2 (second series), stronger effect = lower value
[14] = S. cerevisiae deletion strains, locus YLR085C, strain ARP6, stronger effect = lower value
[15] = S. cerevisiae deletion strains, locus YLR262C, strain YPT6, stronger effect = lower value
[16] = S. cerevisiae deletion strains, locus YML094W, strain GIM5, stronger effect = lower value
[17] = S. cerevisiae deletion strains, locus YMR219W, strain ESC1, stronger effect = lower value
[18] = S. cerevisiae deletion strains, locus YMR263W, strain SAP30, stronger effect = lower value
[19] = S. cerevisiae deletion strains, locus YMR307W, strain GAS1, stronger effect = lower value
[20] = S. cerevisiae deletion strains, locus YNL153C, strain GIM3, stronger effect = lower value
[21] = S. cerevisiae deletion strains, locus YNL298W, strain CLA4 (second series), stronger effect = lower value
[22] = S. cerevisiae deletion strains, locus YNL322C, strain KRE1, stronger effect = lower value
[23] = S. cerevisiae deletion strains, locus YNR030W, strain Alg12, stronger effect = lower value
[24] = S. cerevisiae deletion strains, locus YOL006C, strain TOP1, stronger effect = lower value
[25] = S. cerevisiae deletion strains, locus YPL055C, strain LGE1, stronger effect = lower value
[26] = S. cerevisiae deletion strains, locus YPL241C, strain CIN2, stronger effect = lower value
[27] = S. cerevisiae deletion strains, locus YPR135W, strain CTF4, stronger effect = lower value

Measured: normalized growth

COc1cc2c3cc1Oc1c(OC)c(OC)cc4c1[C@@H](Cc1cccc(c1)Oc1ccc(c(O)c1)C[C@@H]3N(C)CC2)N(C)CC4
inactive: [1] 1.02 | S. cerevisiae deletion strains, locus YHR079C, strain IRE1, stronger effect = lower value 1.01 | S. cerevisiae deletion strains, locus YJL095W, strain BCK1, stronger effect = lower value 0.994 | S. cerevisiae deletion strains, locus YJR066W, strain TOR1, stronger effect = lower value 0.984 | S. cerevisiae deletion strains, locus YLR113W, strain HOG1, stronger effect = lower value 0.968 | S. cerevisiae deletion strains, locus YNL183C, strain NPR1, stronger effect = lower value 0.983 | S. cerevisiae deletion strains, locus YOR231W, strain MKK1, stronger effect = lower value 1.03 | S. cerevisiae deletion strains, locus YPL256C, strain CLN2, stronger effect = lower value 1.07

CN(C)/C=C1\C(=O)c2ccccc2N(C)S1(=O)=O
inactive: [2] 1 | [3] 0.994 | S. cerevisiae deletion strains, locus YCL061C, strain MRC1, stronger effect = lower value 0.999 | [4] 0.999 | S. cerevisiae deletion strains, locus YDL134C, strain PPH21, stronger effect = lower value 0.987 | [5] 1.02 | [6] 1.01 | [7] 0.982 | [1] 0.907 | [8] 0.954 | [9] 0.989 | [10] 0.949 | [11] 1.01 | [12] 0.84 | [13] 0.983 | [14] 1.06 | [15] 0.906 | [16] 1.02 | [17] 1 | [18] 1 | [19] 0.859 | [20] 0.997 | [21] 0.97 | [22] 0.999 | [23] 0.98 | [24] 0.946 | [25] 1.13 | [26] 1.01 | [27] 0.761 | S. cerevisiae strains, strain wild type, stronger effect = lower value 0.991

CN1C/C(=C\c2ccccc2Cl)C(=O)/C(=C/c2ccccc2Cl)C1
inactive: [2] 0.953 | [5] 0.942 | S. cerevisiae deletion strains, locus YJL187C, strain SWE1, stronger effect = lower value 0.942 | [9] 0.971 | [13] 0.958 | [18] 0.937 | [20] 0.958 | [22] 0.957 | [25] 0.92
active: [3] 0.911 | [4] 0.825 | [6] 0.699 | [7] 0.873 | [1] 0.27 | [8] 0.888 | [10] 0.831 | [11] 0.789 | [12] 0.447 | [14] 0.462 | [15] 0.655 | [16] 0.691 | [17] 0.909 | [19] 0.419 | [21] 0.523 | [23] 0.756 | [24] 0.562 | [26] 0.676 | [27] 0.422
